Assay outcomes from PubChem BioAssay.
Luc counter – Kinase-Glo luciferase inhibition (counter-screen). Q27757. Kinase-Glo luciferase, ATP luminescence, 8 min. Potency, µM (doses to about 38.3 µM), inactives show at the top dose activity change, negative = inhibition, most hits filed as inhibitors. 200,000 compounds, 0.28% hits. AID 1379; also: potency is read from the fitted curve at half-maximal effect; % is scaled to controls: 0 for no effect and ±100 for the full control effect; nearly all actives have a fitted effect of over 60% in size
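Recombinant Kinase-Glo luciferase, 10 uM ATP (linear range), luciferin; imidazole pH 7.2 / KCl / MgCl2 / Tween / BSA buffer; 8 min RT; luminescence.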
GALK inhibitor – galactokinase (human) inhibition | 270,000 compounds, 0.007% hits | AID 1868 | Potency, µM (doses to about 57.5 µM), without a hit: top-dose activity change, negative = inhibition, most hits filed as inhibitors | Purified GALK, Kinase-Glo residual ATP luminescence | P51570; also: potency is read from the fitted curve at half-maximal effect; % is scaled to controls: 0 for no effect and ±100 for the full control effect
Target sequence (P51570 whole entry, looked up): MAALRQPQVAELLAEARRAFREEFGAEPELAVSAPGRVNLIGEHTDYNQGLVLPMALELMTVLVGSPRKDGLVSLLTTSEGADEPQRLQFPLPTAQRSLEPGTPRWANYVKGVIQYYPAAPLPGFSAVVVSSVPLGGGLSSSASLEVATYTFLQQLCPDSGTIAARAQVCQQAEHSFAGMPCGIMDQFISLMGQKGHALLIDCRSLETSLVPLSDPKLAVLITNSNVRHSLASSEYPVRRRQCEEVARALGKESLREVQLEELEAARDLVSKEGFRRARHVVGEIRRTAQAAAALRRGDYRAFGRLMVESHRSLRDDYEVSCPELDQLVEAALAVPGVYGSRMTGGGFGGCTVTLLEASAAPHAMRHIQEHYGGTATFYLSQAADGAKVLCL
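Kinase-Glo Plus luminescence measured ATP left after a 1 h room-temperature reaction. The reaction used 5 nM GALK, 100 uM galactose and 35 uM ATP at pH 8.0 (20 mM HEPES, 5 mM MgCl2, 60 mM NaCl, 1 mM DTT, 0.01% BSA).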
Tb PFK inh-1 – inhibitors of T. brucei phosphofructokinase. Potency, µM (highest dose often 57.5 µM), inactives show top-dose activity, negative = inhibition, actives largely listed as inhibitors. 330,000 compounds, 0.17% hits. T. brucei PFK, ADP-Glo luminescence;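 also: potency is read from the fitted curve at half-maximal effect; 0% = uninhibited 1x PFK enzyme wells and -100% = no-enzyme wells; nearly all actives have a fitted effect of over 60% in size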
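Luminescent ADP detection (ADP-Glo, two-step: ATP depletion then ADP-to-ATP conversion for luciferase) reported PFK activity after 45 min room-temperature reaction of 1.25 nM enzyme with 0.5 mM F6P and 0.1 mM ATP at pH 8.0.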
PKM2 act – increases activity of human pyruvate kinase M2. purified PKM2, Kinase-Glo ATP luminescence, activation; response scale: 0% is enzyme alone, no compound. AID 1631. 260,000 compounds, 0.34% hits. Potency, µM (doses to about 57.5 µM), for inactives: top-dose activation, actives largely listed as activators; also: potency is read from the fitted curve at half-maximal effect; % is scaled to controls: 0 for no effect and ±100 for the full control effect; nearly all actives have a fitted effect of over 55% in size
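hPK-M2, >95% pure; 0.1 mM ADP / 0.5 mM PEP final; imidazole pH7.2 buffer w/ 7 mM MgCl2, 50 mM KCl; 1 h RT; Kinase-Glo lum. Intermediate enzyme activity for dual inhibitor/activator qHTS.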
CBFb-RUNX1 inh – CBF-beta/RUNX1 interaction disruption. AlphaScreen CBFb-His/RUNX1-biotin binding, biochemical. Potency, µM (doses to about 59.8 µM), inactives show top-dose activity, negative = inhibition, actives largely listed as inhibitors. 230,000 tested, under 10 active. AID 1477; also: % of control where 0% means no effect
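Inhibition was taken as any reduction in AlphaScreen signal from the CBF-beta–RUNX1 pair (His and biotin tags, 30 nM each), measured after compound (15 min) and bead (90 min) incubations at room temperature.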
HeLa viability – counter-screen for pyruvate kinase M2 activators: HeLa cytotoxicity; HeLa viability, CellTiter-Glo ATP luminescence, 24 h; shares compounds with PKM2 act; activity change, negative = cytotoxicity, % at 57.5 µM; 230 tested, under 10 active; also: % of control where 0% means no effect
TbPFK ATP – orthogonal confirmation of T. brucei phosphofructokinase inhibitors. shares compounds with Tb PFK inh-1. Potency, µM (doses to about 57.5 µM), without a hit: at the highest dose inhibition. Tb PFK enzyme, ATP depletion, Kinase-Glo Plus luminescence. 1,100 compounds, 47% hits; calls by dose curve; also: potency is read from the fitted curve at half-maximal effect; nearly all actives have a fitted effect of over 60% in size
Tb PFK inh-2 – T. brucei PFK enzyme inhibition, hit validation. shares compounds with Tb PFK inh-1. purified T. brucei PFK, ADP-Glo luminescence, 45 min. Potency, µM (top dose mostly 57.5 µM), without a hit: top-dose activity change, negative = inhibition, usual class: inhibitors. 1,100 compounds, 41% hits. AID 504637;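 also: potency is read from the fitted curve at half-maximal effect; plate controls were full PFK enzyme control for no effect and no enzyme control for full effect; nearly all actives have a fitted effect of over 60% in size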
* = called active by the depositor; u = inconclusive; x = not tested or not shown; [ ] = dose if it differs, or a comment. Only some compounds are listed: those with a hit (about 0.56% of all), similar ones and a draw of the others. Unless noted, calls follow the shape of the dose curve; as a rule, active = well fitted curve in the direction sought with a large enough effect; inconclusive = small, poorly fitted or top-dose-only effect, or another doubt; inactive = no such curve, though single readings can be large; an effect the other way counts as inactive or inconclusive.

SMILES	Luc counter	GALK inhibitor	Tb PFK inh-1	PKM2 act	CBFb-RUNX1 inh	TbPFK ATP	Tb PFK inh-2	others
O=C(CSc1ccsc1[N+](=O)[O-])Nc1cc(F)ccc1F	3%	0%	u	23%	2%	6.7µM*	u
O=C(NC12CC3CC(CC(C3)C1)C2)OC1CN2CCC1CC2 (stereo unspecified)	x	3%	-1%	-1%	3%	x	x
Cn1c(O)c(C(=N)COc2cccc(Cl)c2)c(=O)n(C)c1=O	2%	-1%	-4%	-3%	0%	x	x
O=C1NC(c2cc3ccccc3nc2Cl)Nc2ccccc21 (stereo unspecified)	-2%	x	-5%	u	4%	x	x
C=CC=O	x	x	x	x	-7%[21.7 µM]	x	x
CC(=O)OC1CCC23C(=O)OC45CCC(C6=CC(=O)OC6)C4(C)CCC2C5CCC3(O)C1 (stereo unspecified)	-2%	x	x	x	15%	x	x
C=C(C)CCl	x	x	x	x	26%[21.7 µM]	x	x
CCN(CC)CCOC(=O)c1ccc(N/C=C(/C#N)c2nc(-c3ccc4c(c3)OCO4)cs2)cc1	x	-3%	u	1%	u	-30%	u
CC(Cc1ccccc1)NC(=O)Cc1ccc([N+](=O)[O-])cc1 (stereo unspecified)	x	-7%	u	1%	x	x	x
C/C=C\C=C/C(=O)Nc1cccc(C2=NOC3(C2)C[C@@H](C(N)=O)N(C(=O)/C=C/C=C\C)C3)c1 (stereo partly specified)	x	-2%	5.4µM*	1.4µM*	-6%	u	u	HeLa viability=4
O=C(Nc1ccc(F)c(Cl)c1)Nn1cnnc1	x	-4%	17µM*	-2%	x	u	u
CCOC(=O)c1c(-c2ccc(C)o2)csc1NC(=O)COC(=O)c1ccc(NC(N)=O)cc1	-4%	0%	2.1µM*	u	3%	u	-20%
O=C(Nc1ccc(Cl)c([N+](=O)[O-])c1)ONC1=NCCCCC1	-1%	-1%	u	-7%	-13%	u	u
C=CCN1C(=O)/C(=C2/Sc3ccccc3N2CCCS(=O)(=O)O)SC1=S	2%	-14%	u	-1%	8%	-29%	u
Cc1ccn(-c2cc(O)c(-n3ccc(C)n3)cc2O)n1	2%	-1%	u	-27%	-6%	-14%	u
O=C1NC(=O)C(=Cc2ccc(-c3ccc(Cl)cc3)o2)C(=O)N1	x	x	-6%	17%	x	x	x
Cc1cc(C)c2c(=O)n(CC(=O)NC3CCCC3)sc2n1	x	1%	6µM*	-22%	5%	u	5.4µM*
CCOC(=O)NCc1ccc(Cl)c(Cl)c1	3%	0%	30µM*	-15%	5%	21µM*	u
ClC(Cl)C(Cl)Cl	x	x	x	x	-6%[21.7 µM]	x	x
Nc1nc(=S)c2ncn(C3CCCC3)c2[nH]1	x	3%	u	4%	7%	u	u
Cc1ccc(NC(=S)NCCc2cnc[nH]2)cc1C	-2%	2%	-11%	3%	-2%	x	x
CCC#N	x	x	x	x	2%[21.7 µM]	x	x
O=C(CCS(=O)(=O)c1ccc(Br)cc1)Nc1ccc(Br)cc1F	2%	2%	u	6%	-22%	u	u
NC(N)=NCCCCCCCCCCN=C(N)N	-1%	x	x	x	5%	x	x
CC(NC(=O)c1ccco1)C(=O)N1CCN(c2cccc(C(F)(F)F)c2)CC1 (stereo unspecified)	x	x	u	x	x	14%	-10%
SMILES	Luc counter	GALK inhibitor	Tb PFK inh-1	PKM2 act	CBFb-RUNX1 inh	TbPFK ATP	Tb PFK inh-2	others
Clc1c(Cl)c(Cl)c(Cl)c(Cl)c1Cl	x	x	x	x	6%	x	x
O=C(CN1CCCC1=O)N1CCOCC1	-3%	1%	-5%	-10%	0%	x	x
O=C1NC(=S)S/C1=C/c1ccc(N2CCOCC2)o1	u	2%	27µM*	-55%	-17%	12%	-14%
COC(=O)c1cccc(-n2sc3ccccc3c2=O)c1	x	x	6.7µM*	x	x	u	u
CCOc1ccc2cc(C#N)c(=O)oc2c1	x	x	x	x	7%	x	x
O=C1NC(=O)C(Sc2ccccc2[N+](=O)[O-])C(=O)N1	x	-2%	-23%	2%	x	x	x
Cc1ccc2c(c1)C1(CCN(CCc3nc(-c4ccccc4)oc3C)CC1)OC(=O)N2	x	x	x	x	-5%	x	x
CN(C)c1cc(Cl)c2nonc2c1N	x	u	u	-6%	u	21µM*	u
Cc1c(Cl)cnc(NC(=O)COC(=O)c2ccc3ncsc3c2)c1Cl	1%	-2%	u	3%	5%	-35%	u
c1ccc(N2CCC3(CCNCC3)CC2)cc1	-1%	x	x	x	x	x	x
Nc1c(C(=O)NCC2CCCO2)c2nc3ccccc3nc2n1Cc1ccco1 (stereo unspecified)	x	4%	-20%	18µM*	7%	x	x	HeLa viability=-17
Cc1ncc([N+](=O)[O-])n1CCOc1nonc1N	0%	11%	-1%	0%	u	x	x
Fc1cccc(-c2csc(-c3ccno3)n2)c1	x	5%	u	0%	10%	u	u
COC(=O)CC1(CC(=O)OC)C(=O)N(c2ccccc2)C(=O)N(c2ccccc2)C1=O	x	0%	0%	x	x	x	x
O=C(O)COc1ccc(/C=N/NC(=O)c2ccc(-c3csc(Nc4ccc(Cl)cc4)n3)cc2)cc1	x	1%	u	u	14%	1.7µM*	2.4µM*
CC1O[C@@H](O[C@@H]2C(O)C[C@H](O[C@@H]3C(O)C[C@@H](OC4CC[C@@]5(C)C6CC[C@]7(C)C(C8=CC(=O)OC8)CC[C@@]7(O)C6CC[C@@H]5C4)OC3C)OC2C)CC(O)[C@H]1O (stereo partly specified)	-2%	x	x	x	8%	x	x
CN(C)c1ccc(NC(=S)c2ccc3ccccc3n2)cc1	x	8%	u	-1%[0.46 µM]	x	9.5µM*	9.5µM*
O=c1cc(/N=C/c2coc3c(ccc4ccccc43)c2=O)[nH]c(=S)[nH]1	-2%	0%	u	-3%	-15%	-27%	u
C(=C\c1ccccc1)/CN1CCN(CCOC(c2ccccc2)c2ccccc2)CC1	x	x	x	x	-8%	x	x
C[C@]12CC[C@@H]3[C@H](CCC4=CC(=O)CC[C@]43C)[C@]1(O)CC[C@@]2(O)C(=O)CO	-5%[7.66 µM]	x	x	x	x	x	x
CCOC(=O)c1[nH]c(C)c(/C(O)=C2\C(=O)C(=O)N(CCCn3ccnc3)C2c2ccncc2)c1C (stereo unspecified)	x	-1%	24µM*	3%	-5%	12µM*	27µM*
Cc1ccc(NC(=O)CSc2ncc3ccccn23)cc1C	-1%	0%	9.5µM*	16%	-1%	u	-18%
